Compound activity from PubChem BioAssay.
Tau ThT inhib = blocks human tau fibril formation measured by thioflavin T. P10636. recombinant tau K18 P301L, heparin-induced fibrillization, ThT fluorescence. Potency, µM (titrated, usually from 57.4 µM), for the others: at the highest dose activity, negative = inhibition, actives largely listed as inhibitors. 2.1% of 270,000 active; further: potency means the concentration at half of the fitted maximal effect; nearly all actives have a fitted effect of over 55% in size
Target sequence (P10636 561-689 P618L limits assumed): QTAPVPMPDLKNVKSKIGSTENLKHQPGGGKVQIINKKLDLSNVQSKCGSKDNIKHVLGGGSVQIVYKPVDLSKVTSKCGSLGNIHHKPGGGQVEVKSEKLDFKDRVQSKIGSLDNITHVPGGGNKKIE
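ThT emission at 510 nm, taken 1 hr after adding 30 uM dye, quantifies aggregates formed when 20 uM heparin acts on human tau K18 P301L for 6 hr at 37 C.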
Tau FP inhib = blocks human tau fibril formation measured by polarization | K18 P301L tau heparin fibrillization, Alexa594 FP, 6 h | P10636 | AID 1468 | Potency, µM (series often up to 57.7 µM), without a hit: top-dose activity, negative = inhibition, actives largely listed as inhibitors | 0.39% of 280,000 active; further: potency means the concentration at half of the fitted maximal effect; nearly all actives have a fitted effect of over 55% in size
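Quantitative HTS format: compounds meet 15 uM recombinant K18 P301L tau and Alexa 594-tau tracer in 100 mM sodium acetate pH 7; 20 uM heparin triggers fibrillization at 37 C over 6 hr; FP gives the signal.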
G9a block = blocks human histone lysine methyltransferase G9a; Q96KQ7; G9a H3K9 monomethylation, AlphaScreen, 2 h; Potency, µM (top dose mostly 102 µM), for the others: at the top dose activity, negative = inhibition, usual class: inhibitors; 8.8% of 350,000 active; further: potency means the concentration at half of the fitted maximal effect; nearly all actives have a fitted effect of over 75% in size
Target sequence (Q96KQ7 913-1193 limits assumed): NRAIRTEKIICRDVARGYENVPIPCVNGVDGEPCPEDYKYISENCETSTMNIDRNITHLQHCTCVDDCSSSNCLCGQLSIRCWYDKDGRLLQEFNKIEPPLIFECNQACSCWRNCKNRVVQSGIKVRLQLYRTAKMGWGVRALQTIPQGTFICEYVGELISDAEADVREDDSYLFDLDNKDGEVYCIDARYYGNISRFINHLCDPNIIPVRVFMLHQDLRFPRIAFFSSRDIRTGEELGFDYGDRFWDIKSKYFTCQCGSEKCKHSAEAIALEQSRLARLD
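AlphaScreen detection with an anti-monomethyl H3K9 antibody quantified product after a 2 h room-temperature reaction containing 500 nM biotinylated H3K9 peptide, 20 µM SAM and 20 nM enzyme, which had been preincubated 15 min with compound.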
FBPA coupling cs = coupling enzyme interference in Giardia aldolase counter-screen; activity change, negative = inhibition, % at 58.2 µM, hits read low; 0.67% of 290,000 active; AID 2472; coupling enzyme system counterscreen, AmpLite Red fluorescence; in the data active means activity change below about -30%
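Fluorescence at 525 nm excitation and 598 nm emission measured inhibition of the coupled detection system without aldolase. Compounds (at 57.5 uM final) were preincubated 10 min at room temperature with coupling enzyme reagent before a 20 min substrate/AmpLite Red step.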
Tau fluor counter = counter-screen for tau fibril formation inhibitors; tau K18 P301L Alexa594 fluorescence, heparin fibrillization; Potency, µM (top dose mostly 57.7 µM), for the others: at the top dose activity change, negative = decrease; 0.93% of 280,000 active; AID 1463; further: potency means the concentration at half of the fitted maximal effect; nearly all actives have a fitted effect of over 55% in size
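Human tau K18 P301L (15 uM unlabeled, 0.24 uM Alexa 594-labeled) in 100 mM sodium acetate pH 7 with 20 uM heparin, 6 hr at 37 C. ThT 30 uM added, 1 hr ambient; Alexa 594 FP and total fluorescence read at 555/632 nm.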
Sfp inh = blocks B. subtilis Sfp PPTase activity; Potency, µM, inactives show largest response in the series, negative = inhibition, most hits filed as inhibitors; Biochemical Sfp PPTase activity, qHTS; 3.5% of 310,000 active; Q9F4F7; AID 1490;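 further: the enzyme is Sfp with the accession as filed and its product quenches rhodamine fluorescence; potency means the concentration at half of the fitted maximal effect; 0% = enzyme reaction without inhibitor and -100% = no enzyme wells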
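Compounds were incubated with enzyme (final 15 nM) for 15 min at room temperature before substrate addition started the reaction. Fluorescence at 525 nm excitation, 598 nm emission was recorded immediately and after 30 minutes.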
An asterisk follows results filed as active; u = inconclusive; x = not tested or not shown; [ ] = remark or other dose. An excerpt weighted towards active compounds, which were near 11% of everything screened. Unless noted, the call rests on the fitted dose curve; in most records, active means well fitted curve in the direction sought with a large enough effect; inconclusive means small, poorly fitted or top-dose-only effect, or another doubt; inactive means no such curve, though single readings can be large; an effect the other way counts as inactive or inconclusive. Unless noted, on the % scale 0 is the no-effect control and ±100 the full control effect.

SMILES | Tau ThT inhib | Tau FP inhib | G9a block | FBPA coupling cs | Tau fluor counter | Sfp inh
Cc1ccc2occ(C3N[C@H](C(=O)O)CS3)c(=O)c2c1 (stereo partly drawn) | u | -4% | 32µM* | 5 | -5% | 50µM*
COc1cccc(NC(=O)CSc2nnc(-c3cccc(OC(C)C)c3)n2N)c1 | -11% | 0% | 25µM* | 1 | -8% | 2%
CCN(CC(=O)NC(=O)NCc1ccco1)Cc1nc2ccccc2c(=O)[nH]1 | u | -13% | u | -7 | 4% | 50µM*
O=C(Nc1cccc(C(=O)OCc2cc(=O)n3nc(C4CC4)sc3n2)c1)c1cccc(F)c1 | u | -3% | 5%[59 µM] | x | 2% | x
O=C1NNC(c2ccccc2)=N/C1=C\c1ccccc1 | -26% | -6% | x | 1 | -21% | 3%
Cc1ccc(NC(=S)N/N=C/c2ccc([N+](=O)[O-])s2)cc1 | 5µM* | u | 40µM* | -5 | 16µM*[quencher] | -22%
COc1ccc(/C=N/NC(=O)c2ccccc2O)cc1Cn1cc([N+](=O)[O-])cn1 | -21% | 1% | 10% | 2 | -20% | -14%
O=C(O)[C@@H]1CN[C@@H](C(=O)O)C1 | 8% | 10% | 27%[59 µM] | x | 4% | -22%
COc1ccc(-c2cc(C(=O)Nc3ccccc3)on2)cc1 | -12% | 0% | 9% | 0 | 3% | 16%
CCCCCCCCCCCCCCCCCC[N+](C)(C)CCC[Si](OC)(OC)OC | x | x | 30%[59 µM] | x | x | 14%
Cn1c(CNC(=O)c2ccc(Cl)cc2)nnc1SCC(=O)NC1CCCC1 | x | x | -6% | -2 | x | 32%
CCCC(=O)Nc1ccc(C2C(=O)c3ccccc3C2=O)cc1 | x | x | 79µM* | 6 | x | 0%
Cc1nc2ccn(Cc3cccnc3)c(=O)c2cc1C(=O)Nc1ccc(F)cc1F | 5% | 5% | 9%[59 µM] | x | 1% | x
C=CCc1ccccc1OCC(O)CN1CCN(c2ccc(C)cc2)CC1 (stereo not drawn) | u | 10% | 13µM* | -1 | u | u
COc1ccc(C(=O)NCCc2c[nH]c3ccc(OC)cc23)cc1 | x | x | -7% | -2 | x | 6%
COc1ccccc1C1C=C(c2ccc(Cl)cc2)Nc2nc(-c3ccc(Cl)cc3)nn21 (stereo not drawn) | u | -14% | u | x | -20% | x
COc1ccc(CN(C(=O)/C=C/c2ccco2)C2CCS(=O)(=O)C2)cc1OC (stereo not drawn) | x | x | 40µM* | 1 | x | 50µM*
O=C(c1ccccc1F)N1CCN(c2ccc([N+](=O)[O-])cc2-n2cccc2)CC1 | x | 9% | x | 4 | -13% | -12%
O=C(c1ccccc1)N1CCN(c2ccc([N+](=O)[O-])c(NCc3cccnc3)c2)CC1 | 16µM* | 4% | 22%[59 µM] | 2 | -8% | 21%
CC(CNC(=O)c1sc2ncccc2c1-n1cccc1)c1ccccc1 (stereo not drawn) | -13% | -4% | -40%[59 µM] | x | -12% | x
COc1ccc(CN(C(=O)c2ccco2)C2CCS(=O)(=O)C2)cc1 (stereo not drawn) | x | x | 16% | 0 | x | 13%
Cc1cc(-c2csc(NC(=O)c3ccc(S(=O)(=O)N(C)C)cc3)n2)c(C)n1-c1ccccc1 | u | 2% | -47%[59 µM] | 1 | u | 11%
COc1ccccc1N1CCN(C(=O)CC(NC(=O)c2ccccc2Cl)c2ccccc2)CC1 (stereo not drawn) | x | x | 45µM* | x | x | x
S=c1nc(C23CC4CC(CC(C4)C2)C3)[nH][nH]1 | -5% | -4% | -127%[59 µM] | -3 | -2% | 56µM*
CC1(C)Cc2c(C#N)c(N3CCN(C(=O)c4ccccc4)CC3)nc(-c3ccco3)c2CS1 | -2% | 1% | 14µM* | -3 | -5% | 20µM*
SMILES | Tau ThT inhib | Tau FP inhib | G9a block | FBPA coupling cs | Tau fluor counter | Sfp inh
COc1ccccc1N1CCN(C(=O)c2ccc(CS(=O)(=O)c3ccccc3OC)o2)CC1 | 3% | 6% | 4%[59 µM] | 0 | 16% | -13%
Cc1c(C#N)c(NC(=O)CCl)n(Cc2cccs2)c1C | u | 0% | 50µM* | 3 | -5% | 7%
COc1ccc(CCNCC(=O)Nc2ccc(OC(F)F)cc2)cc1 | x | x | 6% | -2 | x | 7%
Cn1nc(C(=O)Nc2nc3ccccc3[nH]2)c2ccccc2c1=O | u | -4% | 15%[59 µM] | 0 | -4% | 10%
O=c1c(-c2ccc(Cl)cc2)nc2cnc(N3CCNCC3)nc2n1Cc1ccc(F)cc1 | x | x | -6%[12.7 µM] | 0 | x | 45µM*
COC(=O)c1c(NC(=O)C(C)(C)C)sc2c1CCN(Cc1ccccc1)C2 | x | x | x | 3 | x | -1%
O=C1C(=C(c2ccccc2)c2ccccc2)Nc2ccccc21 | 16µM* | -11% | -147%[59 µM] | -2 | u | 3%
O=C(c1cc(-c2ccco2)nc2ccccc12)N1CCCC(C(F)(F)F)C1 (stereo not drawn) | x | x | 13%[12.7 µM] | x | x | x
COc1ccc(N2CCN(C(c3ccccc3)c3nnnn3Cc3ccc(F)cc3)CC2)cc1 (stereo not drawn) | -14% | 17% | 22µM* | -2 | -27% | 13%
Cc1ccc(NC(=S)N(CCCN2CCCC2)Cc2cccn2Cc2ccc(Cl)cc2)cc1C | u | -6% | -14% | 2 | -27% | 3%
O=C(/C=C/c1ccco1)N(Cc1ccc(Cl)cc1)C1CCS(=O)(=O)C1 (stereo not drawn) | u | -9% | 45µM* | 3 | -8% | 25µM*
CCOc1ccc2oc(C(=O)Nc3ccc(N4CCOCC4)cc3)c(C)c2c1 | u | 3% | 13µM* | 0 | -24% | 9%
O=C(OCn1ncc(Br)c(Br)c1=O)c1ccccc1Cl | 8.9µM* | u | 0%[12.7 µM] | 5 | -20% | -16%
COc1ccc(/C=N/Nc2nnc(Cc3ccc(OC)c(OC)c3)c(=O)[nH]2)cc1OC | 14% | 4% | 3%[59 µM] | 0 | 7% | 50µM*
O=C(O)c1ccccc1/C=N/Nc1ccc(S(=O)(=O)N2CCOCC2)cc1[N+](=O)[O-] | u | -5% | u | 1 | -17% | -1%
NC(=O)c1c(NC(NC(=O)c2ccco2)C(=O)c2ccc(Cl)cc2)sc2c1CCCC2 (stereo not drawn) | 25µM* | -9% | 25µM* | -2 | u | 56µM*
CCN(CC)S(=O)(=O)c1nnc(NC(=O)COc2cccc(C)c2)s1 | u | 8% | -41%[59 µM] | x | 4% | x
CCOC(=O)c1cc(-c2ccccc2)sc1NC(=O)CC | -4% | 1% | 56µM* | 2 | -8% | -21%
CC(C)NC(=S)NNc1nc2ccccc2s1 | u | -11% | 2.2µM* | -2 | -18% | 2.5µM*
CC(C)CC(=O)Nc1nc(=S)ss1 | u | u | 1.6µM* | 4 | -27% | 16µM*
Cc1nc2nc(SCc3ccc([N+](=O)[O-])cc3)[nH]c2cc1Br | u | -12% | -27% | 0 | -23% | -11%
COc1ccc2c(c1)C(c1cc(OC)c(OC)c(OC)c1)CC(=O)O2 (stereo not drawn) | -10%[81.4 µM] | 1%[81.3 µM] | 11% | -5 | -13%[81.3 µM] | -1%
CCOc1ccc(NC(=S)C(C#N)=C2N(C)c3ccccc3N2C)cc1 | -16% | -11% | 32µM* | 0 | -13% | -16%
O=C(CCc1ccccc1)Nc1cc2c3c(c1)CC(=O)N3CCC2 | x | x | 4% | x | x | x
